Results filed as inconclusive are left out. Entries that show only a call come without a potency. Active and inactive are the calls of the source. The call rests on the fitted dose curve.
Experiment: Cytotoxicity counterscreen for inhibitors of SARS-CoV-2 cell entry (AID 1645845); further: nearly all actives have a fitted effect of over 50% in size
Settings: cell viability (SARS-CoV-2 entry assay cells); series mostly up to 57.1 µM; activity change, negative = cytotoxicity: at the top concentration
Procedure, shortened: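 Expi293F/hACE2 cells seeded overnight; cpd pin-transferred in DMSO, 1 h preincubation, + media, 48 h 37 C 5% CO2; ATPLite 1step luminescence; normalized to cells and no cells.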
Potency means the concentration at half of the fitted maximal effect.

Structure (SMILES) | outcome | activity change, negative = cytotoxicity | Potency
O=C(O)CCC(=O)c1ccc(-c2ccccc2)cc1 | inactive | – | –
Nc1ccc(S(=O)(=O)Nc2nccs2)cc1 | inactive | – | –
CN(Cc1ccc(C(C)(C)C)cc1)Cc1cccc2ccccc12 | – | -22.3% (inactive) | –
CCC1Nc2cc(Cl)c(S(N)(=O)=O)cc2S(=O)(=O)N1 (centres undefined) | inactive | – | –
O=C(NC1CCN(CCc2c[nH]c3ccccc23)CC1)c1ccccc1 | – | 3.62% (inactive) | –
C=CCc1ccccc1OCC(O)CNC(C)C (centres undefined) | – | 2.71% (inactive) | –
OC1C(O)C(O)C(O)C(O)C1O (centres undefined) | – | 1.16% (inactive) | –
C[N+]1(CC2COC(c3ccccc3)(C3CCCCC3)O2)CCCCC1 (centres undefined) | – | -12.8% (inactive) | –
CC1(C)[C@H](C(=O)O)N2C(=O)C[C@H]2S1(=O)=O | inactive | – | –
C[C@H](N)[C@H](O)c1cccc(O)c1 | inactive | – | –
CCOc1cc(N)c(Cl)cc1C(=O)NCC1CN(Cc2ccc(F)cc2)CCO1 (centres undefined) | – | – | inactive
CSc1ccc(C(=O)c2[nH]c(=O)[nH]c2C)cc1 | – | 2.13% (inactive) | –
Cc1ccc2c(Cl)cc(Cl)c(O)c2n1 | – | 1.06% (inactive) | –
CCN(CC)C(=O)N1CCN(C)CC1 | inactive | – | –
C[N+]12CCC(CC1)C(OC(=O)C(O)(c1ccccc1)c1ccccc1)C2 (centres undefined) | inactive | – | –
CC(C)[C@@H]1CC[C@@H](C)CC1=O | inactive | – | –
C[N+](C)(C)CCOC(=O)CCC(=O)OCC[N+](C)(C)C | – | 1.54% (inactive) | –
CN(CCCN1c2ccccc2CCc2ccccc21)CC(=O)c1ccc(Cl)cc1 | – | -23.5% (inactive) | –
C[C@@H]1CCN(C(=O)[C@H](CCCN=C(N)N)NS(=O)(=O)c2cccc3c2NC[C@H](C)C3)[C@@H](C(=O)O)C1 | inactive | – | –
COC(=O)C1=C(C)NC(C)=C(C(=O)OCCCN2CCC(c3ccccc3)(c3ccccc3)CC2)C1c1cccc([N+](=O)[O-])c1 (centres undefined) | – | – | 28.2 µM (active)

Structure (SMILES) | outcome | activity change, negative = cytotoxicity | Potency
CC(=O)N(CC(O)CN(C(C)=O)c1c(I)c(C(=O)NCC(O)CO)c(I)c(C(=O)NCC(O)CO)c1I)c1c(I)c(C(=O)NCC(O)CO)c(I)c(C(=O)NCC(O)CO)c1I (centres undefined) | inactive | – | –
CC(O)COc1ccccc1 (centres undefined) | inactive | – | –
Cc1nc(C2CCCCC2)c(-c2ccc(S(N)(=O)=O)c(F)c2)o1 | – | -3.08% (inactive) | –
CCOC(=O)OCC/C(SC(=O)OCC)=C(\C)N(C=O)Cc1cnc(C)nc1N | – | -0.2% (inactive) | –
COc1ccc(CN(CCN(C)C)c2ncccn2)cc1 | inactive | – | –
Cc1cc(O)c(C(C)C)cc1Cl | – | -6.31% (inactive) | –
CCCCC(=O)O[C@]1(C(=O)CO)[C@@H](C)C[C@H]2[C@@H]3CCC4=CC(=O)C=C[C@]4(C)[C@@]3(F)[C@@H](O)C[C@@]21C | – | – | inactive
CCc1cccc2c3c([nH]c12)C(CC)(CC(=O)O)OCC3 (centres undefined) | inactive | – | –
CC(C)c1cc2c(cc1S(=O)(=O)O)[C@@]1(C)CCC[C@@](C)(C(=O)O)[C@@H]1CC2 | inactive | – | –
C[C@]12CC[C@@H]3c4ccc(O)cc4CC[C@H]3[C@@H]1CC[C@@H]2OC(=O)CCC1CCCC1 | – | 4.14% (inactive) | –
c1ccc(CC2=NCCN2)cc1 | inactive | – | –
CCCC(=O)O[C@]1(C(=O)CC)CC[C@H]2[C@@H]3CCC4=CC(=O)CC[C@]4(C)[C@H]3[C@@H](O)C[C@@]21C | – | -3.17% (inactive) | –
COCCc1ccc(OCC(O)CNC(C)C)cc1 (centres undefined) | – | -6.54% (inactive) | –
CC(=O)Nc1ccc(S(=O)(=O)Nc2ccc([N+](=O)[O-])cc2)cc1 | inactive | – | –
C#C[C@]1(O)CC[C@H]2[C@@H]3CCC4=CC(=O)CC[C@@H]4[C@H]3CC[C@@]21C | inactive | – | –
O=C(c1ccc(F)cc1)C1CCN(CCn2c(=O)[nH]c3ccccc3c2=O)CC1 | – | 0.162% (inactive) | –
c1ccc2[nH]c(-c3cscn3)nc2c1 | – | – | inactive
CC(C)Cc1ccc(C(C)C(=O)OCc2ccccn2)cc1 (centres undefined) | inactive | – | –
Cc1cccc(N(C)C(=S)Oc2ccc3c(c2)C2CCC3C2)c1 (centres undefined) | – | -3.24% (inactive) | –
